Reference: PMC7862700, “An all-to-all approach to the identification of sequence-specific readers for epigenetic DNA modifications on cytosine”

Key:
Experiment in all cases: DAPPL (digital affinity profiling via proximity ligation, sequencing); 10 mM Tris-HCl pH 7.5, 50 mM NaCl, 1 mM DTT, 4% glycerol, room temperature, 30 min; GST-TFs on glutathione beads, 16-mer random dsDNA library, 0.1% formaldehyde crosslink after washing; high values mean tight binding
Settings in all cases: protein: recombinant; tags: N-terminal GST; dsDNA, one strand shown
FLI1 = biological target: T1, FLI1 (Homo sapiens, UniProt Q01543 1-452)
T1 sequence: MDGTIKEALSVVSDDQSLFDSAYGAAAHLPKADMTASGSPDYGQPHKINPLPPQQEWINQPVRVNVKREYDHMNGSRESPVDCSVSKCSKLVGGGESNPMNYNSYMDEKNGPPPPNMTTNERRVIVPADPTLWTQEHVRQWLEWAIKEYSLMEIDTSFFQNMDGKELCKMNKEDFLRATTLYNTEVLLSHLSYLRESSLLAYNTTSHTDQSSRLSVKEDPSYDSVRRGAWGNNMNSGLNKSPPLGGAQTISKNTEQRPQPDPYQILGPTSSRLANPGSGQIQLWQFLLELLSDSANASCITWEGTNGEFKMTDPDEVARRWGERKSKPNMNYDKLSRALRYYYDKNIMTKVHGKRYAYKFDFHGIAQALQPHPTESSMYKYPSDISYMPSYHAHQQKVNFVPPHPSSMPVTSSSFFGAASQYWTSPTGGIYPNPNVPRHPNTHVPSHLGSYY
Outline: (§1)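 Human transcription factors fused to GST were expressed in yeast, captured on glutathione beads, given DNA barcodes and pooled with a GST-only negative control. Pools were incubated with 200 nmole of a 16-mer random double-stranded DNA library in Tris/NaCl/DTT/glycerol buffer at room temperature for 30 min. They were then washed, crosslinked with 0.1% formaldehyde, proximity-ligated (BsaI/T4 ligase, 1 h, 37 °C), PCR-amplified and sequenced on an Illumina NextSeq500. Binding signal is each 6-mer's read frequency for a factor divided by its frequency for the GST control.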

ELK1 = biological target: T2, ELK1 (Homo sapiens, UniProt P19419 1-428)
T2 sequence: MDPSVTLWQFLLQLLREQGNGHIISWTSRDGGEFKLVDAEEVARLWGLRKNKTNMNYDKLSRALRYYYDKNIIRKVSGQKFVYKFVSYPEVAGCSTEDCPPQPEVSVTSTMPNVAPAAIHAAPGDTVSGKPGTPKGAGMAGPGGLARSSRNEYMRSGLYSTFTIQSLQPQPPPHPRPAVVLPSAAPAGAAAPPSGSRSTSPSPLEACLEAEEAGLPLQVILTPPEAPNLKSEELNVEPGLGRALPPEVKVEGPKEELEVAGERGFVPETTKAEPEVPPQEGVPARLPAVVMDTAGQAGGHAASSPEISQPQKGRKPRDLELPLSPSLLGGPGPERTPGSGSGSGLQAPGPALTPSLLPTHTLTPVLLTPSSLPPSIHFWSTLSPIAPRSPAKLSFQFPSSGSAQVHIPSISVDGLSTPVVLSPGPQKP
Outline: as §1

GABPA = biological target: T3, GABPA (Homo sapiens, UniProt Q06546 1-454)
T3 sequence: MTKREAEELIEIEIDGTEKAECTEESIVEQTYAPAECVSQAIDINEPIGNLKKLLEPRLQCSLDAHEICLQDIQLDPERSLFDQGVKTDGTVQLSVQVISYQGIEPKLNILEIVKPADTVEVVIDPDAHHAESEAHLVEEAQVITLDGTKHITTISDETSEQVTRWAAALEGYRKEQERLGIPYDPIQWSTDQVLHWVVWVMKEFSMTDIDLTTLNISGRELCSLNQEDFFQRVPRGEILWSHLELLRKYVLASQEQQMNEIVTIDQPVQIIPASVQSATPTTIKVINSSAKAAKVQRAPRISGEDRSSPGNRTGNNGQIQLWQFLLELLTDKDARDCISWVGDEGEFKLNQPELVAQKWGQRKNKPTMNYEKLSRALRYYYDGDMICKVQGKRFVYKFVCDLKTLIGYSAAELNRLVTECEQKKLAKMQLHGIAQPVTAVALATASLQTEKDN
Outline: as §1

ERG = biological target: T4, ERG (Homo sapiens, UniProt P11308 1-479)
T4 sequence: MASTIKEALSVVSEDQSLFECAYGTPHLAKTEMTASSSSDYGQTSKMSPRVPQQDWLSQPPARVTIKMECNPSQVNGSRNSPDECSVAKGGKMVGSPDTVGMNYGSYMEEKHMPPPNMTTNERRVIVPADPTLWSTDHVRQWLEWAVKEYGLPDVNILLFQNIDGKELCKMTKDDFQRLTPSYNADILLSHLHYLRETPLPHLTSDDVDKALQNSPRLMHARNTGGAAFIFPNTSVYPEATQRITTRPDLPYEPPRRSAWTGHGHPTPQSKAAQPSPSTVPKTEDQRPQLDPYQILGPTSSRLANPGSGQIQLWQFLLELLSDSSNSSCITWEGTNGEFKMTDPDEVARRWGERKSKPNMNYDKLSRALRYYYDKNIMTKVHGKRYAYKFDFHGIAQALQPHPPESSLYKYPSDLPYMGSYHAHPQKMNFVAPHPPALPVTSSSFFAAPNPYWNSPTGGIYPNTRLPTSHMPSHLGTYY
Outline: as §1

ELF1 = ELF1 (Homo sapiens, UniProt P32519 1-619)
Outline: as §1

EHF = biological target: T5, EHF (Homo sapiens, UniProt Q9NZC4 1-300)
T5 sequence: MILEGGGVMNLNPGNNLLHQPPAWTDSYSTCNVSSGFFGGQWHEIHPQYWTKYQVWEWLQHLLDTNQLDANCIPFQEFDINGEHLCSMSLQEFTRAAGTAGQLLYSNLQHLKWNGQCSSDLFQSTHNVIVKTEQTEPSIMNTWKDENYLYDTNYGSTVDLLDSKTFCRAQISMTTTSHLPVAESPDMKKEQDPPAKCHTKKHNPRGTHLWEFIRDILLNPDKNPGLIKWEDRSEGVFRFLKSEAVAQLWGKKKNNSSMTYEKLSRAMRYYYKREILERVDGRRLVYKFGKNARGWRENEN
Outline: as §1

SPI1 = SPI1 (Homo sapiens, UniProt P17947 1-270)
Outline: as §1

SPIB = SPIB (Homo sapiens, UniProt Q01892 1-262)
Outline: as §1

ELK3 = biological target: T6, ELK3 (Homo sapiens, UniProt P41970 1-407)
T6 sequence: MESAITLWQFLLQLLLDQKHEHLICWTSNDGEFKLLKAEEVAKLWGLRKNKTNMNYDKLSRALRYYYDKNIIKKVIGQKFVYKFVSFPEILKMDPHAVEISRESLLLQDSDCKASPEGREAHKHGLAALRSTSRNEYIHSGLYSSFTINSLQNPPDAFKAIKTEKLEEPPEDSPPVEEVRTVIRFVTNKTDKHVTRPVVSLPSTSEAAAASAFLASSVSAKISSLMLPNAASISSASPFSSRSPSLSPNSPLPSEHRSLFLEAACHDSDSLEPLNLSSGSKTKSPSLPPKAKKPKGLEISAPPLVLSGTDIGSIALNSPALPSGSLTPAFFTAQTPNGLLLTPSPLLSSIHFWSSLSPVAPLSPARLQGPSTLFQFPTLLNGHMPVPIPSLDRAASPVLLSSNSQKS
Outline: as §1

FEV = biological target: T7, FEV (Homo sapiens, UniProt Q99581 1-238)
T7 sequence: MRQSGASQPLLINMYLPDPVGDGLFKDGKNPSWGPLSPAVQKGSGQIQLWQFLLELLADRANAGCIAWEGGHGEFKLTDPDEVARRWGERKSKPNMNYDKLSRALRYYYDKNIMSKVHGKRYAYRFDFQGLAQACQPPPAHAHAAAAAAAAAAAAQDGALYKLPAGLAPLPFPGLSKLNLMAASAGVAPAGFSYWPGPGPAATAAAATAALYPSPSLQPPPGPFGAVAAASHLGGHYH
Outline: as §1

ETV5 = ETV5 (Homo sapiens, UniProt P41161 1-510)
Outline: as §1

SPIC = biological target: T8, SPIC (Homo sapiens, UniProt Q8N5J4 1-248)
T8 sequence: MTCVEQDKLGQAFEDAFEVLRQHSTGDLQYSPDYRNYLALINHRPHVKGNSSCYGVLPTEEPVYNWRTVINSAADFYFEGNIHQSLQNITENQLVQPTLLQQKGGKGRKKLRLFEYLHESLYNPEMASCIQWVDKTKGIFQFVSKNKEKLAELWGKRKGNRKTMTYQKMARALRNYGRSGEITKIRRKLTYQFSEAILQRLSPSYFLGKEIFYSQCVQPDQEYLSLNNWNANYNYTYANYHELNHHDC
Outline: as §1

ELF4 = ELF4 (Homo sapiens, UniProt Q99607 1-663)
Outline: as §1

ELK4 = biological target: T9, ELK4 (Homo sapiens, UniProt P28324-2 1-405)
T9 sequence: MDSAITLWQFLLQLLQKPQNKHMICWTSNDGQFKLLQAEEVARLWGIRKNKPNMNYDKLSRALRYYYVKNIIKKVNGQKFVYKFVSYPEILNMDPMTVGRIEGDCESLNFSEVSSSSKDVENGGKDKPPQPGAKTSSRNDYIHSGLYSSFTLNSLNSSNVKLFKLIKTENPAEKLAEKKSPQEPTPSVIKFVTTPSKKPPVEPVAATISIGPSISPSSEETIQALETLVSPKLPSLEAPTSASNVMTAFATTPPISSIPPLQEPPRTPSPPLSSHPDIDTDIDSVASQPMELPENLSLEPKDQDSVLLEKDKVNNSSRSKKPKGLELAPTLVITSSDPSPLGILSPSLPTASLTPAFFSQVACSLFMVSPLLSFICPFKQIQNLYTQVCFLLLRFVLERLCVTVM
Outline: as §1

ETV2 = biological target: T10, ETV2 (Homo sapiens, UniProt O00321 1-342)
T10 sequence: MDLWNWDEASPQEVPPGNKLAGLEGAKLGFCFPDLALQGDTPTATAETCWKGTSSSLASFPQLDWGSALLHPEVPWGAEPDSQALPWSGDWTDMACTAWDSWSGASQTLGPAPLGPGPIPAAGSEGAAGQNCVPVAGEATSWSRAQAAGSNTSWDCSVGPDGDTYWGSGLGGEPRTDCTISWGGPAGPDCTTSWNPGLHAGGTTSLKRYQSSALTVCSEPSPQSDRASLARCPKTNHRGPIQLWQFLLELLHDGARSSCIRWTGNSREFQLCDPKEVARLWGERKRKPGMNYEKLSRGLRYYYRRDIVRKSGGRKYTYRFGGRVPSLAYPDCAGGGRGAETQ
Outline: as §1

ELF3 = biological target: T11, ELF3 (Homo sapiens, UniProt P78545 1-371)
T11 sequence: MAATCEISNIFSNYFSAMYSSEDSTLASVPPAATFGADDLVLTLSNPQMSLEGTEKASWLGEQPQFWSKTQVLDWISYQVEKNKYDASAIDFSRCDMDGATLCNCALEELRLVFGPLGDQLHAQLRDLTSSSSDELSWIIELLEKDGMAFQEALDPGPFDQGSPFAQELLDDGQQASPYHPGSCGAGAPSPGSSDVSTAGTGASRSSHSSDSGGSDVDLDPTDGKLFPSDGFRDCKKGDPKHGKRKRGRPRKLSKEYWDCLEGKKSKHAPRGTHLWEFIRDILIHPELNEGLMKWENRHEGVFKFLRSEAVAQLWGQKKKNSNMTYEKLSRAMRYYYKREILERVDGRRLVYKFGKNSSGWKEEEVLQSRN
Outline: as §1

ETV1 = ETV1 (Homo sapiens, UniProt P50549 1-477)
Outline: as §1

Chain of ELF4 (Q99607 whole entry): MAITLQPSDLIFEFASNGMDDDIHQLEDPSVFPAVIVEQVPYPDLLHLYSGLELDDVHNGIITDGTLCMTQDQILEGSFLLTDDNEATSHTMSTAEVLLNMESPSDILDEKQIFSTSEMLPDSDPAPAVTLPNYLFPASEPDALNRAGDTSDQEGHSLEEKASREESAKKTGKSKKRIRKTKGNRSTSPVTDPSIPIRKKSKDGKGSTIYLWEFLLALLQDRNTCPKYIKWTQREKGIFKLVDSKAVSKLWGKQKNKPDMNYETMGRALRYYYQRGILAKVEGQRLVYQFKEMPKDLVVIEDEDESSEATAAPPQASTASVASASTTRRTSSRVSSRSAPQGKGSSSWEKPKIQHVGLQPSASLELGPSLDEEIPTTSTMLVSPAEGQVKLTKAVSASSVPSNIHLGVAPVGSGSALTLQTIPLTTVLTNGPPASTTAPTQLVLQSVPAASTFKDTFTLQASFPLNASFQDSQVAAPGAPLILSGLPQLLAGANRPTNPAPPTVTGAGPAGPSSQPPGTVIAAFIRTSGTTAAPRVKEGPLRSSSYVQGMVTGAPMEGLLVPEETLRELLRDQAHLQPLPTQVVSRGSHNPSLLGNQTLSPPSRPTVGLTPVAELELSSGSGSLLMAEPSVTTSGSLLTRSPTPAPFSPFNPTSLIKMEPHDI
Chain of ELF1 (P32519 whole entry): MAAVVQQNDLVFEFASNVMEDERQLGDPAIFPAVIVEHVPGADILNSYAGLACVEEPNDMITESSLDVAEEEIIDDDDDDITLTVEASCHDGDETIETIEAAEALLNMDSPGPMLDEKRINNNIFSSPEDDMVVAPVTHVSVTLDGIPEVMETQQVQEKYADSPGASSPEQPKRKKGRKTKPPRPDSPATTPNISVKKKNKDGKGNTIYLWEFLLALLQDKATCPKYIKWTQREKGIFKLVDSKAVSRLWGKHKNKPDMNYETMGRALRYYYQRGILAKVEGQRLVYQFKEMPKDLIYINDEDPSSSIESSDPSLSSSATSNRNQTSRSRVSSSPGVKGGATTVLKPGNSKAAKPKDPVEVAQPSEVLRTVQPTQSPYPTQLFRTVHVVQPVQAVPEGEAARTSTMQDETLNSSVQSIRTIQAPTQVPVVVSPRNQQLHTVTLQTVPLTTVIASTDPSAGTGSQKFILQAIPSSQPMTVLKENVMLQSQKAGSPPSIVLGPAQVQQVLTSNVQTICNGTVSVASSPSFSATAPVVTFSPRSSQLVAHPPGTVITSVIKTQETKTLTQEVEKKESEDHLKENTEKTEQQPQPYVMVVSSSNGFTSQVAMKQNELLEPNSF
Chain of ETV1 (P50549 whole entry): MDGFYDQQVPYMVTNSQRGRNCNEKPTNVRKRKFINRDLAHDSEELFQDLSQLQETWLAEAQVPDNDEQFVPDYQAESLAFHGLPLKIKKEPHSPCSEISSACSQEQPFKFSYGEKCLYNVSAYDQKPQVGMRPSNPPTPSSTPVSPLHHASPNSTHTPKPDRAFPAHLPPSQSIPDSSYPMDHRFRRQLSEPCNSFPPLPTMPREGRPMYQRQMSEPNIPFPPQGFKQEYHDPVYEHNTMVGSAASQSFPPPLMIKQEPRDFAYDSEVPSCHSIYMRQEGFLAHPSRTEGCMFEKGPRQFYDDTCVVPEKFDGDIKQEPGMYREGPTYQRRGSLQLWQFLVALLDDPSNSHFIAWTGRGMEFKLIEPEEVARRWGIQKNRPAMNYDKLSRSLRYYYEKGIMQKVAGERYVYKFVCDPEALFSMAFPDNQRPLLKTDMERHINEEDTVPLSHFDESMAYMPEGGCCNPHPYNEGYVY
Chain of ETV5 (P41161 whole entry): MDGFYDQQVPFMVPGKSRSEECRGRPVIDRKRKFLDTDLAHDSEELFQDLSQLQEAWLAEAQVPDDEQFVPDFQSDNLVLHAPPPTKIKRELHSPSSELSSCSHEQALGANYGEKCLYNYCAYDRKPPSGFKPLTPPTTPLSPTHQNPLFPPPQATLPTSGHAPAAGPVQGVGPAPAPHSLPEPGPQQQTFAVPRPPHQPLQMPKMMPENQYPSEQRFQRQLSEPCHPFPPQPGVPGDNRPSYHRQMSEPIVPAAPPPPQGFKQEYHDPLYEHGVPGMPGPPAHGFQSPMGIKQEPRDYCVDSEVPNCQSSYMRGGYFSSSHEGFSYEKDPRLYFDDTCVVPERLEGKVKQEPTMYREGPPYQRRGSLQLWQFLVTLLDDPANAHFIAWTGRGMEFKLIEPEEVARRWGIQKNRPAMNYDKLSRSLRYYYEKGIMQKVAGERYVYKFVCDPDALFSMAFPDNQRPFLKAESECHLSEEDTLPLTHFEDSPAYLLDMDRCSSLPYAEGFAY
Chain of SPIB (Q01892 whole entry): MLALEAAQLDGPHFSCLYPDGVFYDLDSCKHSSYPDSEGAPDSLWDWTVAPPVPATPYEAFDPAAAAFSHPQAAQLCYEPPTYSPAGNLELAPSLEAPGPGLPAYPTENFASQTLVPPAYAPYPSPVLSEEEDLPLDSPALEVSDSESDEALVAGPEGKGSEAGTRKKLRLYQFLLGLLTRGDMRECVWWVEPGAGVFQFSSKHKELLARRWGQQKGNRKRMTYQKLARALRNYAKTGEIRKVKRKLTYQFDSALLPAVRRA

Row | Sequence | binding signal (FLI1) | binding signal (ELK1) | binding signal (GABPA) | binding signal (ERG) | binding signal (ELF1) | binding signal (EHF) | binding signal (SPI1) | binding signal (SPIB) | binding signal (ELK3) | binding signal (FEV) | binding signal (ETV5) | binding signal (SPIC) | binding signal (ELF4) | binding signal (ELK4) | binding signal (ETV2) | binding signal (ELF3) | binding signal (ETV1)
1 | ATACGG | 1.19 fold enrichment (6-mer frequency, TF over GST control) | 1.16 fold enrichment (6-mer frequency, TF over GST control) | 1.17 fold enrichment (6-mer frequency, TF over GST control) | 1.23 fold enrichment (6-mer frequency, TF over GST control) | 1.19 fold enrichment (6-mer frequency, TF over GST control) | 1.2 fold enrichment (6-mer frequency, TF over GST control) | 1.31 fold enrichment (6-mer frequency, TF over GST control) | 1.23 fold enrichment (6-mer frequency, TF over GST control) | 1.23 fold enrichment (6-mer frequency, TF over GST control) | 1.16 fold enrichment (6-mer frequency, TF over GST control) | 1.25 fold enrichment (6-mer frequency, TF over GST control) | 1.2 fold enrichment (6-mer frequency, TF over GST control) | 1.2 fold enrichment (6-mer frequency, TF over GST control) | 1.03 fold enrichment (6-mer frequency, TF over GST control) | 1.22 fold enrichment (6-mer frequency, TF over GST control) | 1.25 fold enrichment (6-mer frequency, TF over GST control) | 1.21 fold enrichment (6-mer frequency, TF over GST control)
2 | CAAACT | 1.18 fold enrichment (6-mer frequency, TF over GST control) | 1.14 fold enrichment (6-mer frequency, TF over GST control) | 1.21 fold enrichment (6-mer frequency, TF over GST control) | 1.12 fold enrichment (6-mer frequency, TF over GST control) | 1.17 fold enrichment (6-mer frequency, TF over GST control) | 1.15 fold enrichment (6-mer frequency, TF over GST control) | 1.12 fold enrichment (6-mer frequency, TF over GST control) | 1.14 fold enrichment (6-mer frequency, TF over GST control) | 1.23 fold enrichment (6-mer frequency, TF over GST control) | 1.17 fold enrichment (6-mer frequency, TF over GST control) | 1.16 fold enrichment (6-mer frequency, TF over GST control) | 1.14 fold enrichment (6-mer frequency, TF over GST control) | 1.17 fold enrichment (6-mer frequency, TF over GST control) | 1.15 fold enrichment (6-mer frequency, TF over GST control) | 1.21 fold enrichment (6-mer frequency, TF over GST control) | 1.06 fold enrichment (6-mer frequency, TF over GST control) | 1.28 fold enrichment (6-mer frequency, TF over GST control)
3 | TCCGCG | 1.25 fold enrichment (6-mer frequency, TF over GST control) | 1.27 fold enrichment (6-mer frequency, TF over GST control) | 1.03 fold enrichment (6-mer frequency, TF over GST control) | 1.41 fold enrichment (6-mer frequency, TF over GST control) | 1.2 fold enrichment (6-mer frequency, TF over GST control) | 1.23 fold enrichment (6-mer frequency, TF over GST control) | 1.3 fold enrichment (6-mer frequency, TF over GST control) | 1.36 fold enrichment (6-mer frequency, TF over GST control) | 1.14 fold enrichment (6-mer frequency, TF over GST control) | 1.2 fold enrichment (6-mer frequency, TF over GST control) | 1.33 fold enrichment (6-mer frequency, TF over GST control) | 1.18 fold enrichment (6-mer frequency, TF over GST control) | 1.23 fold enrichment (6-mer frequency, TF over GST control) | 1.32 fold enrichment (6-mer frequency, TF over GST control) | 1.32 fold enrichment (6-mer frequency, TF over GST control) | 1.08 fold enrichment (6-mer frequency, TF over GST control) | 1.33 fold enrichment (6-mer frequency, TF over GST control)
